# Measured values: PubChem BioAssay (EPA / NIEHS)
# Values joined by “and” are separate entries in the source; they are usually repeats but may differ in a detail not shown here. Equal entries are not always repeated. A structure can be active in one record and inactive in another. Active and inactive are the calls of the source. How the source made its calls: active means hit-call score of the fitted dose curve at least 0.9, where 1 is the maximum; inactive means score below 0.9.
# Experiment: ATG_EGR_CIS: Attagene CIS-FACTORIAL HepG2 Assay for human Early Growth Response 1 (EGR1) (AID 2282938)
# Settings: HepG2 Attagene CIS-FACTORIAL EGR reporter mRNA; actives raise or lower the signal
# Procedure: ATG_CIS is a cell-based, multiplexed-readout assay that uses HepG2, a human liver cell line, with measurements taken at 24 hours after chemical dosing in a 24-well plate.ATG_EGR_CIS is one of 52 assay component(s) measured or calculated from the ATG_CIS assay. It is designed to make measurements of mRNA induction, a form of inducible reporter, as detected with fluorescence intensity signals by Reverse transcription polymerase chain reaction (RT-PCR) and Capillary electrophoresis technology.Data from the assay component ATG_EGR_CIS was analyzed into 1 assay endpoint. This assay endpoint, ATG_EGR_CIS, was analyzed with bidirectional fitting relative to DMSO as the negative control and baseline of activity. Using a type of inducible reporter, measures of mRNA for gain or loss-of-signal activity can be used to understand the reporter gene at the transcription factor-level as they relate to the gene EGR1. Furthermore, this assay endpoint can be referred to as a primary readout, because this assay has produced multiple assay endpoints where this one serves a reporter gene function. To generalize the intended target to other relatable targets, this assay endpoint is annotated to the dna binding intended target family, where the subfamily is zinc finger.
# Human liver HepG2 cells are transiently transfected with multiple reporter transcription units (MRTUs) in 6-well plates using FuGene 6 reagent (Roche; 3 ml FuGene/1 mg DNA). The MRTU constructs are regulated by a cis-regulating element (promoter). […] A major difference between the CIS and TRANS system is that in CIS activities of endogenous TFs are measured, whereas the TRANS assay evaluates changes in activities of exogenous, chimeric NR-Gal4 proteins. […] At the end of 24 hour incubation, total RNA was isolated using TriZol reagent (Invitrogen). The isolated RNA is then reverse-transcribed using oligo(dT) primer and Mo-MLV reverse transcriptase (Invitrogen) with DNAse I (Ambion) treatment for 30 min. The one-tenth of the produced cDNA was amplified by PCR using Taq DNA polymerase (Invitrogen) and two reporter sequence-specific primers. The PCR products were fluorescently labeled by primer extension with 6-arboxyfluorescein (6-FAM) 5'-labeled reporter sequence-specific primer (2 min at 95 C, 20 s at 68 C and 10 min at 72 C) and these products were digested with 5U of HpaI (New England Biolabs) for 2h at 37 C. The fragments were purified using Qiaquick PCR columns (Qiagen), analyzed on an ABI 3130xL genetic analyzer (Applied Biosystems) with peak positions identified by using a set of X-rhodamine (ROX)-labeled MapMarker1000 molecular weight standards (BioVentures). The raw capillary electrophoresis data was processed using Attagraph software (Attagene).
Structure (SMILES),outcome,AC50
CCCCCCCCOC(=O)c1ccc(O)cc1,inactive,–
CC=CC(=O)C1=C(C)C=CCC1(C)C,inactive,–
CCOC(=O)CC1(C)OCC(C)O1 (stereo not given),inactive,–
CCCO[Si](OCCC)(OCCC)OCCC,inactive,–
O=S(=O)(O)c1cc(S(=O)(=O)O)c2c(N=Nc3ccccc3)c(O)ccc2c1,inactive,–
CN(C)c1ccc(C=O)cc1,inactive,–
CC(=O)OC(C)(C)C1CC=C(C)CC1 (stereo not given),inactive,–
[Cu+],inactive,–
CCCCCC(=O)O[C@]1(C(C)=O)CC[C@H]2[C@@H]3CCC4=CC(=O)CC[C@]4(C)[C@H]3CC[C@@]21C,inactive,–
c1ccc2c(c1)-c1ccc3ccc4cccc5cc-2c1c3c45,inactive,–
CC(=O)C1C(=O)C=C(C)OC1=O (stereo not given),inactive,–
C[N+](C)(C)CCO,inactive,–
C=CCCCCCCCCC(=O)OCC,inactive,–
[Na+],inactive,–
O=C(c1ccc(OCCN2CCCCC2)cc1)c1c(-c2ccc(O)cc2)sc2cc(O)ccc12,inactive,11.1 µM (active) and 12.6 µM (active) and 7.51 µM (active)
CCCCCCCCCO,inactive,–
COc1ccccc1NC(=O)CC(C)=O,inactive,–
CC(=O)CCC(=O)O,inactive,–
COC(=O)c1ccc(C(=O)OC)cc1,inactive,–
CCOC(=O)C=Cc1ccccc1,inactive,–

Structure (SMILES),outcome,AC50
CC(=O)Oc1c(C)c(C)c2c(c1C)CC[C@@](C)(CCC[C@H](C)CCC[C@H](C)CCCC(C)C)O2,inactive,–
CC(C)CCCC(C)(C)O,inactive,–
C1=COCCC1,inactive,–
COc1ccc(C(C)=O)cc1,inactive,–
O=C1CCCCCCCCCCCC(=O)OCCO1,inactive,–
CCCCCCCCCCCCOC(C)=O,inactive,–
CN1CCc2cccc3c2[C@H]1Cc1ccc(O)c(O)c1-3,inactive,–
CC(O)CNCC(C)O (stereo not given),inactive,–
CCOC(=O)C(=O)OCC,inactive,–
CCCC[N+](C)(CCCC)CCCC,inactive,–
C[C@H](CCC(=O)O)[C@H]1CC[C@H]2[C@@H]3CC[C@@H]4C[C@H](O)CC[C@]4(C)[C@H]3CC[C@]12C,–,25.2 µM (active)
C=CC(=O)OCC(CO)(COC(=O)C=C)COC(=O)C=C,–,5.52 µM (active)
O=[N+]([O-])c1cc(N(CCO)CCO)ccc1NCCO,inactive,–
CC(=O)CC(=O)N(C)C,inactive,–
O=S(=O)(O)CCCN1CCOCC1,inactive,–
OC[C@H]1O[C@@H](O[C@H]2[C@H](O)[C@@H](O)[C@H](O)O[C@@H]2CO)[C@H](O)[C@@H](O)[C@H]1O,inactive,–
O=Cc1ccccc1O,inactive,–
CCOc1ccc(NC(C)=O)cc1,inactive,–
Cc1ccncc1,inactive,–
